The text below walks through data of PubChem BioAssay AID463190 (Sanford-Burnham Center for Chemical Genomics, 2010).

SMILES strings stand for the structures. About 7,300 (2.2%) of roughly 330,000 compounds were called active. The full list was thinned out, with actives kept by preference. Unmarked numbers belong to inactive results.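 Rule for the calls: active = inhibition of at least 40%; inactive = the rest.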

A short description of this assay: growth inhibition of tim10-1 ts yeast – luminescence, uHTS, primary screen (AID 463190).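 Note: mutant grown at 25 °C; 0% = DMSO wells with yeast and 100% = wells holding no yeast.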 The settings on record: S. cerevisiae tim10-1 ts strain growth, BacTiter-Glo, 24 h; at 20 µM; active compounds read high.
What is called inhibition is the drop in the measured response relative to a control, in per cent. `COc1c(C(=O)N2CCCC2)ccc2ccccc12`: the inhibition is 6%.
Under `CCC(C)[C@@H](C(=O)N1CCNCC1)n1cc(CCCCN)nn1` (some centres not stated) stands -13.3%; under `Cc1ccc(S(=O)(=O)NCCC(=O)NCc2ccc(Cl)cc2)cc1C`, 8.85%.
In the case of `O=C(O)C1C2C=CC(C2)C1C(=O)NCc1ccccc1` (configuration not stated) it was -21.1%; in that of `CC(C)(C)c1cc(C(=O)N/N=C/c2ccc([N+](=O)[O-])s2)n[nH]1`, 32%.
Under `S=c1[nH]nc(-c2ccncc2)n1/N=C/c1ccccc1Cl` stands 13.5%; under `Cc1ccccc1Nc1nc(N)nc(COC(=O)CCC(=O)c2ccc(F)cc2)n1`, 15.1%; under `CCOC(=O)c1c(-c2ccccc2)oc2ccc(OCC(=O)NN)cc12`, 45.4% (active).
For `O=C(C1CCCN(S(=O)(=O)c2ccccc2)C1)N1CCN(c2ccc(F)cc2)CC1` (configuration not stated), the inhibition is 17.6%.
Take `COc1cccc(-c2nn(C)c3sc(C(=O)N4CCN(c5ccccc5)CC4)cc23)c1`: the inhibition was 24.7%.
Under `Cc1ccc(N2CCN(C(=O)c3cccs3)CC2)c(C)c1` stands -6.62%; under `Nc1nc(-c2sc3nc4c(cc3c2N)CCCC4)nc(N2CCOCC2)n1`, 27.8%.
In the case of `Cc1cccc([C@H]2[C@@H]3C=CC[C@@H](C)[C@@H]3C(=O)N2Cc2ccccc2)c1` it was 33.1%.
Under `O=S(=O)(Nc1ccc2nc(N3CCOCC3)sc2c1)c1ccccc1` stands 3.87%; under `CC(C)CCNC(=O)c1ccc2c(Cl)c3c(nc2c1)CCC3`, 41% (active).
In the case of `COc1ccc(CCNc2cc(C)nc3c(-c4ccc(Cl)cc4)c(C)nn23)cc1OC`, the inhibition was 43.9% (active).
Turning to `CCCCn1c(CCCNC(=O)CC)nc2ccccc21`, the inhibition was 0.782%.
Under `O=C(CN1CCN(Cc2ccc(F)cc2Cl)C1=O)NCc1cccs1` stands 12.6%; under `COC(=O)c1cc2c(ccn2C)n1C`, -6.2%.
In the case of `C/C(Cn1nnc2ccccc21)=N\OC(=O)c1cc(F)c(F)cc1Cl` it was 37.4%; in that of `COc1cccc(CNS(=O)(=O)c2cc3c(cc2C)n(C)c(=O)c(=O)n3C)c1`, 8.44%; in that of `O=C(/C=C/c1ccc(Cl)c([N+](=O)[O-])c1)c1cccnc1`, 46.1% (active).
Under `Cc1ccccc1NCC(=O)N/N=C\c1ccc([N+](=O)[O-])s1` stands 53.3% (active); under `CCN(C(=O)Cc1c(C(=O)O)n(CC)c2ccccc12)c1ccccc1C`, 19.7%; under `Cc1cc(N2C(=O)c3ccc(C(=O)NCc4ccccc4)cc3C2=O)no1`, 11.1%.
Turning to `Cc1ccc(NC(=O)CCC(=O)N2CCC(c3ccccc3)=N2)cc1S(=O)(=O)N1CCCCC1`, the inhibition was -15.3%.
In the case of `Cn1c(SCc2nc3ccccc3s2)nnc1-c1ccc2c(c1)OCO2` it was -2.97%; in that of `COc1cccc(CNC(=O)C2CCN(S(=O)(=O)c3cccc4cccnc34)CC2)c1`, 13.9%; in that of `Cc1nc([N+](=O)[O-])nn1C12CC3CC(CC(Br)(C3)C1)C2`, 27%.
Under `O=S(=O)(NCc1ccc2c(c1)OCO2)c1cccc2nsnc12` stands 1.8%; under `COc1ccc([N+](=O)[O-])cc1-c1nc2ccccc2nc1-c1ccccc1`, 38.3%.
In the case of `CN(C)CCN(C(=O)C1=COCCO1)c1nc2ccc(Cl)cc2s1` it was 66.5% (active); in that of `CN(c1ccc(OCC(=O)O)cc1)S(=O)(=O)c1ccc2ccccc2c1`, 11.1%.
For the compound `N/C(=N\OC(=O)CCCC(=O)O)c1ncc(C(F)(F)F)cc1Cl`, the inhibition is 1.66%.
Consider `CC(=NCc1ccco1)c1c(C(F)(F)F)[nH]n(-c2nc3ccccc3s2)c1=O`, for which the inhibition is 75.2% (active).
In the case of `CCCc1cc(=O)[nH]c(SCc2cc(=O)oc3c(C)c(C)ccc23)n1`, the inhibition is 10.3%.
For `S=C(NCc1ccc(Cl)cc1)NC12CC3CC(CC(C3)C1)C2`, the inhibition is 51.4% (active).
Under `Cc1[nH]c2ccccc2c1C(=O)C(C)Sc1nnc(C2CC2)o1` (configuration not stated) stands -11.7%; under `CC(C)Sc1nnc([C@H](Cc2ccccc2)NC(=O)OC(C)(C)C)o1`, 15.3%.
Under `CC(NC(=S)Nc1ccccc1)C1COc2ccccc2O1` (configuration not stated) stands 44.1% (active); under `COc1ccccc1OCC(=O)O/N=C(\N)c1ccccn1`, 22.7%; under `O=C(/C=C/c1ccc(N2CCOCC2)cc1)c1ccccc1`, 36.1%.
As to `CC[C@H](C)C(=O)N[C@H]1CCCN1C(=O)/C=C/c1ccccc1`, the inhibition was -0.774%.
With `COc1cc(Cl)c(C)cc1NC(=O)[C@@H]1CCCN1C(=O)c1cccs1`, the inhibition was 31.3%.
As to `COc1ccc2oc(C(=O)OCC(=O)N(CC(C)C)c3c(N)n(Cc4ccccc4)c(=O)[nH]c3=O)c(C)c2c1`, the inhibition was -2.22%.
Under `COC(=O)c1c(-c2ccsc2)oc2ccc(-c3cc(OC)c(OC)c(OC)c3)cc12` stands 28.1%.
Under `O=C1Oc2ccccc2C(=O)/C1=C/c1ccccc1O` stands 62.2% (active); under `CN(Cc1c(F)cccc1Cl)C(=O)CNC(=O)c1ccc2c(c1)OCO2`, 7.42%; under `Brc1ccc2nc(N3CCCC3)sc2c1`, 22.5%.
In the case of `Cc1ccc(CCNC(=O)C2CCN(S(=O)(=O)N3CCCC3)CC2)cc1` it was 4.68%; in that of `Cc1oc2cc([N+](=O)[O-])c(O)c([N+](=O)[O-])c2c1C(=O)c1ccc(Br)cc1`, 25%; in that of `c1ccc(-c2cc(-c3ccccc3)[nH]n2)cc1`, 7%.
Consider `COc1ccc(S(=O)(=O)N2CCCCC2)cc1NC(=O)COc1ccccc1`, for which the inhibition was 7.99%.
As for `COc1ccc(-c2oc3ncnc(NCCCO)c3c2-c2ccc(OC)cc2)cc1`, the inhibition was 9.86%.
Under `CC(C)(C)OC(=O)C1=C(CO)CS[C@@H]2[C@H](NC(=O)Cc3ccccc3)C(=O)N12` stands 9.18%; under `COc1ccc(-n2nc(C(=O)NCC(=O)N3CCN(c4ccccc4OC)CC3)c3ccccc3c2=O)c(OC)c1`, 1.49%.
On to `CCCCn1c(N)c(N(CCC(C)C)C(=O)COC(=O)c2ccc(CC)cc2)c(=O)[nH]c1=O`, for which the inhibition is 9.31%.
Turning to `c1ccc(-c2nnc3n2NC(c2ccc4c(c2)OCO4)S3)cc1` (configuration not stated), the inhibition was 51.2% (active).
Consider `COc1cccc(NS(=O)(=O)c2ccc3[nH]cc(C(=O)NCCCOC(C)C)c(=O)c3c2)c1`, for which the inhibition was 19.3%.
Regarding `CCOC(=O)c1c(NC(=O)C2CC=CCC2C(=O)O)sc(C)c1CC` (configuration not stated), the inhibition was 15.4%.
For the compound `Cc1ccc(S(=O)(=O)N(CC(O)CN2CCCCC2)c2cccc([N+](=O)[O-])c2)cc1` (configuration not stated), the inhibition is -38.7%.
In the case of `COC(=O)CC(=O)N1CCN(c2ccc(Cl)c(Cl)c2)CC1` it was 5.73%; in that of `Clc1ccc(Nc2nc(-c3cccs3)cs2)nc1`, 45.1% (active).
In the case of `O=C(CSc1ccc(C(F)(F)F)cc1[N+](=O)[O-])NCCOc1ccccc1` it was 8.09%; in that of `COc1ccc(N2CCN(C(CNS(=O)(=O)c3ccc(C)cc3)c3ccccc3)CC2)cc1` (configuration not stated), 4.98%; in that of `O=C(c1ccc(S(=O)(=O)c2ccccc2)cc1)N1CCCCCC1`, 15.7%.
Consider `CCOC(=O)c1cccc(NC(=O)CCOc2ccccc2)c1`, for which the inhibition is 12.6%.
Under `O=C(O)c1cccnc1Sc1ncnc2sc3c(c12)CCC3` stands -4.59%; under `O=C1c2cccnc2C(Nc2ccc(S(=O)(=O)N3CCCCCC3)cc2)N1Cc1ccccc1` (configuration not stated), 34.2%.
For `COc1ccc(/C=C/C2=CC(C)(C)NC(=S)N2)c(OC)c1`, the inhibition was 42.8% (active).
In the case of `CCOC(=O)Cc1csc(SCC(=O)Nc2ccc(C)cc2F)n1` it was 18.9%; in that of `Cc1cc(C(=O)NNC(=S)Nc2ccccc2C)cs1`, 24%.
As for `O=C(/C=C/c1ccccc1)c1ccccc1O`, the inhibition is 48.7% (active).
In the case of `COc1ccc(CCOC(=O)CNC(=O)c2ccc(Cl)cc2Cl)cc1` it was 18.1%.
For `COc1cc([N+](=O)[O-])ccc1NC(=O)CN1CCCC1`, the inhibition is 6.08%.
Under `CCOc1ccc(C(C)=O)cc1CSc1nnc(-c2ccncc2)n1CCOC` stands 22.6%; under `FC(F)(F)c1nnc2c3ccccc3c(Cl)nn12`, 17.8%; under `O=C(C(=O)N1CCc2ccccc2C1)c1c[nH]c2ccccc12`, 40.7% (active).
On to `CC(Nc1ccccc1)c1cccnc1` (configuration not stated), for which the inhibition was -3.38%.
Turning to `O=c1c(Cl)c(NCc2ccc(F)cc2Cl)cnn1C12CC3CC(CC(C3)C1)C2`, the inhibition is 43.1% (active).
As to `COc1ccc(S(=O)(=O)NCc2cccnc2)cc1NC(=O)c1ccc(C)cc1`, the inhibition was 8.35%.
In the case of `N/C(=N\OC(=O)CCn1cccc(C(F)(F)F)c1=O)c1ccc(OC(F)(F)F)cc1` it was -0.346%; in that of `CCCC1CCC(=NNC(=S)NCCc2ccccc2)CC1` (configuration not stated), -25.5%.
In the case of `O=C(NCc1ccc(Cl)cc1)NCc1ccc(Cl)cc1` it was -35.2%; in that of `Cc1nn(Cc2ccc(Cl)c(Cl)c2)c(C)c1NC(=O)c1cc(C2CC2)on1`, 57% (active).
Under `Cn1c(SCC(=O)Nc2ccc(N3CCOCC3)cc2)nnc1C(F)(F)F` stands -4.28%; under `CCCc1nn2c(=O)cc(CSCC(=O)Nc3cccc(C)c3)nc2s1`, 5.18%.
Regarding `Cc1ccc(-n2[nH]c(C)c(/C=N/NC(=O)c3cccc([N+](=O)[O-])c3)c2=O)cc1C`, the inhibition was 6.18%.
Consider `CCOc1cccc(=O)c2c(C)n(CC3CCCO3)c(C)c12` (configuration not stated), for which the inhibition was 1.25%.
With `CCCc1cc(C(=O)Nc2ccc(Cl)cn2)cs1`, the inhibition was 27.7%.
Under `CNC(=S)NNC(=O)c1oc2nc(-c3ccccc3)cc(-c3ccco3)c2c1N` stands 18.1%; under `CCc1ccc(C2C(C#N)=C(N)N(N(C)C)C3=C2C(=O)CCC3)s1` (configuration not stated), 16.4%.
Under `C/C(=N/NC(=O)c1cc(Cl)ccc1O)C12CC3CC(CC(C3)C1)C2` stands 50.7% (active); under `COc1ccccc1-n1ccnc1SCC(=O)NC(C)(C)C`, 4.37%.
Regarding `O=C(CN1CCN(c2ccc(F)cc2)CC1)Nc1ccccc1`, the inhibition is 11.6%.
Take `Cc1nc2ccccc2cc1OCc1ccc(F)cc1`: the inhibition is 40.5% (active).
On to `O=C(NCCc1ccco1)c1nn(Cc2ccccc2)c(=O)c2ccccc12`, for which the inhibition was 14.5%.
